Source: PubChem BioAssay
TEAD-YAP block: TEAD-YAP interaction inhibition; HEK-TIYL cells, TEAD-Gal4/YAP UAS-luciferase luminescence; 1.4% of 640,000 active; inhibition, % at 9.12 µM; AID 1259422; in the data active = inhibition above about 32%;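 note: 0% = median of test compound wells and 100% = reference inhibitor wells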
FBW7 act: human FBW7 E3 ligase activation, primary screen; Q969H0; AlphaScreen FBW7–phospho-cyclin E peptide binding, activator screen; normalized activity (activation), % at 26.1 µM; 0.13% of 650,000 active; in the data active = normalized activity above about 1.9%;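 note: purified mutant Fbw7 with reduced substrate affinity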
MITF primary: blocks human microphthalmia-associated transcription factor; O75030; AlphaScreen MITF homodimerization, bead proximity signal; inhibition, % at 2.6 µM; 0.91% of 650,000 active; AID 1259374; in the data active = inhibition above about 50%;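 note: 0% = vehicle wells with protein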
GPR151 ag: human GPR151 activation; Q8TDV0; PathHunter beta-arrestin GPR151 cells, luminescence; activation, % at 11.2 µM; 1% of 650,000 active; in the data active = activation above about 4.9%;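 note: 0% = median of compound wells and 100% = cells with positive control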
Target sequence (Q8TDV0 whole entry, looked up): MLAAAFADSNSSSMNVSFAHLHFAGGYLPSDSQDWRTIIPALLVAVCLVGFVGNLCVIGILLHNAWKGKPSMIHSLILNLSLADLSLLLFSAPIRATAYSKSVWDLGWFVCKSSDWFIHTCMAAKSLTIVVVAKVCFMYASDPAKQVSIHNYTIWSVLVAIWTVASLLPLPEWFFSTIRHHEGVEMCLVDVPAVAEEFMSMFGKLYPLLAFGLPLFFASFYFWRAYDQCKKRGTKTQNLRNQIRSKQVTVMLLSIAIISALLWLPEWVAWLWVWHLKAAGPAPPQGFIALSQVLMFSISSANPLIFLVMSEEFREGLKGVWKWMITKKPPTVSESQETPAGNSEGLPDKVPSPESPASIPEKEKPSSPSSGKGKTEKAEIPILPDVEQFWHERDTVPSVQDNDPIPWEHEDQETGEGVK
MITF inh conf: confirmation of human MITF inhibitors; shares compounds with MITF primary; AlphaScreen MITF homodimerization, biotin/His-MITF beads; inhibition, % at 2.6 µM; 16% of 4,700 active;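 active = inhibition above a cutoff derived from the DMSO control wells, cut at about 28% in these data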;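 note: 0% = MITF dimer wells with DMSO only; inhibitors lower the bead chemiluminescence by keeping MITF from dimerizing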
AlphaScreen DR: optically interferes with AlphaScreen signal in dose response. AlphaScreen optical interference counterscreen, cell-free. IC50, µM. shares compounds with MITF primary. 6% of 480 active; call rule not given here
AS interf ctr: AlphaScreen optical interference, counter-screen; LysRS AlphaScreen counterscreen, signal interference, triplicate; 7.6% of 4,700 active; inhibition, % at 2.6 µM; shares compounds with MITF primary;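 active = inhibition above a cutoff derived from the DMSO control wells, cut at about 30% in these data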
Starred values were filed as active, the others as inactive. Only some compounds are listed: those with a hit (about 3.4% of all), similar ones and a draw of the others.

COCCNCCOCCOc1ccc(C)cc1[N+](=O)[O-] was read as TEAD-YAP block -8, FBW7 act 0, MITF primary 58*, GPR151 ag -1, MITF inh conf 11 and AS interf ctr 10.
Screening COc1ccccc1COCC(O)CNCC12CC3CC(CC(C3)C1)C2 (stereo not drawn) returned TEAD-YAP block 10, FBW7 act 1, MITF primary 64*, GPR151 ag -1, MITF inh conf 15 and AS interf ctr 16.
O=S(=O)(Cc1ccccc1)N1CCN(Cc2ccccc2Cl)CC1 was read as TEAD-YAP block 5, FBW7 act 0, MITF primary 92*, GPR151 ag 1, MITF inh conf 11 and AS interf ctr 11.
For CC(C)C[C@H]1NC(=O)[C@@H]2C[C@H](NCc3nc(-c4ccc(F)cc4)cs3)CN2C1=O the results were TEAD-YAP block -2, FBW7 act 0, MITF primary -14 and GPR151 ag -1.
`CC(NCCN(C)C)C(=O)Nc1ccc2c(c1)OCO2` (stereo not drawn) gave TEAD-YAP block 3, FBW7 act 0, MITF primary 73*, GPR151 ag 0, MITF inh conf 3 and AS interf ctr 2.
`COc1ccccc1C(=O)N/N=C/c1cc(Br)cc(OC)c1O` gave TEAD-YAP block -14, FBW7 act 0, MITF primary 16 and GPR151 ag 0.
`CCOC(=O)c1nnn(-c2nonc2N)c1CSc1nn(-c2ccccc2)c(=S)s1` gave TEAD-YAP block -4, FBW7 act 1, MITF primary 30 and GPR151 ag 1.
Screening CC(C)C[C@@H]1NC(=O)[C@@H]2C[C@H](NCc3ccc(C(C)C)cc3)CN2C1=O returned TEAD-YAP block 3, FBW7 act 0, MITF primary 2 and GPR151 ag -1.
Screening Nc1nc(Nc2ccccc2)nc2nc[nH]c12 returned TEAD-YAP block -2, FBW7 act 0, MITF primary 60*, GPR151 ag 0, MITF inh conf 2 and AS interf ctr 12.
Screening CN(C)c1nc(Nc2ccc(F)cc2)c2cnn(C)c2n1 returned TEAD-YAP block -3, FBW7 act 0, MITF primary 2 and GPR151 ag 2.
For O=C1/C(=C/c2ccc3c(c2)OCO3)COc2ccccc21 the results were TEAD-YAP block -13, FBW7 act 0, MITF primary 14 and GPR151 ag 2.
`COc1ccc(-c2cc(C(F)(F)F)nc(S(=O)(=O)CCCC(=O)Nc3ccc(F)c(Cl)c3)n2)cc1OC` gave TEAD-YAP block 1, FBW7 act 0, MITF primary 76*, GPR151 ag 0, MITF inh conf -6 and AS interf ctr 6.
Screening CC(=O)N(C)c1ccc(NS(=O)(=O)c2ccc(C)cc2)c([N+](=O)[O-])c1 returned TEAD-YAP block 4, FBW7 act 0, MITF primary -4 and GPR151 ag 3.
CCC(C)NC(=O)C(Cc1ccccc1)NS(=O)(=O)c1cccs1 (stereo not drawn) was read as TEAD-YAP block 1, FBW7 act 0, MITF primary -8 and GPR151 ag -1.
For OC(COCc1ccc(Cl)cc1)CN1CCN(CC2CCCO2)CC1 (stereo not drawn) the results were TEAD-YAP block -5, FBW7 act 0, MITF primary 68*, GPR151 ag 1, MITF inh conf 8 and AS interf ctr 12.
c1ccc(N2CCCC2=Nc2ccncc2)cc1 was read as TEAD-YAP block -2, FBW7 act 0, MITF primary 68*, GPR151 ag 0, MITF inh conf 6 and AS interf ctr 11.
Screening CCC(C)c1ccccc1OCCCN1CCOCC1 (stereo not drawn) returned TEAD-YAP block 10, FBW7 act 0, MITF primary 61*, GPR151 ag 1, MITF inh conf -8 and AS interf ctr 11.
For O=C(Nc1nc(-c2ccc(F)cc2)cs1)c1cccc(Br)c1 the results were TEAD-YAP block -10, FBW7 act 0, MITF primary 20 and GPR151 ag -1.
